The record followed here is PubChem BioAssay AID651640 (Broad Institute, 2012).

Out of some 350,000 compounds screened, about 6,000 (1.7%) were called active. Roughly 5% stayed inconclusive and do not appear here. The sample holds actives, similar compounds and a random draw of the others, so the mix is not that of the screen. Rule as the data show it: active = CPE inhibition above about 20% (passing the limit was not always enough); inconclusive = no clear call, values can overlap the other calls; tested in BHK-21 cells.

A short description of this assay: inhibitors of DENV2 cytopathic effect, primary screen, cell-based, plate reader, single concentration (AID 651640).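 Also: 0% = median of neutral control wells and 100% = median of positive control wells.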 The note with it: DENV2-infected cells, cytopathic effect rescue, at 9.99 µM, stronger effect = higher value.
With `CN1C(=O)c2cc(NC(=O)C3CC3)ccc2OC[C@@H]2O[C@@H](CC(=O)NCC3CCCCC3)CC[C@@H]21`, the CPE inhibition is -7.29% (inactive). Next, `COC(=O)C[C@@H]1CC[C@@H]2[C@H](COc3ccc(NS(=O)(=O)c4ccccc4F)cc3C(=O)N2C)O1`: 1.86% (inactive); `C[C@@H]1CN([C@@H](C)CO)C(=O)c2cccc(NC(=O)CCCCCC(=O)Nc3ccccc3N)c2O[C@H]1CN(C)C(=O)Nc1cccc2ccccc12`: 20.8% (active).

Regarding `C[C@H]1CN([C@@H](C)CO)C(=O)Cc2cc(NC(=O)Nc3ccc(C(F)(F)F)cc3)ccc2O[C@H]1CN(C)Cc1ccc(C(=O)O)cc1`, the CPE inhibition is 16.5% (inactive). As for `C/C=C/c1ccc2c(c1)O[C@@H](CN(C)C(=O)Cc1ccccn1)[C@@H](C)CN([C@H](C)CO)S2(=O)=O`, the CPE inhibition is 3.81% (inactive). For the molecule `CCO[C@H]1OC(C(=O)Nc2ccccc2)=C[C@@H](C2CC2)[C@@H]1CCCO`, the CPE inhibition was -12.3% (inactive). In the case of `O=C(c1ccc(C(F)(F)F)cc1)N1CCC(=O)N([C@H](COCc2ccccc2)Cc2ccccc2)CC1`, the CPE inhibition was -2.73% (inactive).

With `CC(Oc1ccccc1)C(=O)Nc1c2c(nn1-c1ccccc1)CS(=O)C2` (stereo not given), the CPE inhibition is 2.29% (inactive). As for `Cc1noc(C)c1NC(=O)N(C)C[C@@H]1Oc2cc(C#CCC(C)C)ccc2S(=O)(=O)N([C@H](C)CO)C[C@@H]1C`, the CPE inhibition is 16.2% (inactive).

Take `C[C@@H]1CN([C@@H](C)CO)C(=O)c2cccc(NS(=O)(=O)c3cccs3)c2O[C@H]1CN(C)Cc1ccncc1`: the CPE inhibition is -4.19% (inactive). Next, `COc1ccc(S(=O)(=O)Nc2cccc3c2O[C@@H](CN(C)S(=O)(=O)c2ccc(F)cc2)[C@H](C)CN([C@H](C)CO)C3=O)cc1`: -7.57% (inactive); `CO[C@H]1CN(C)C(=O)c2ccc(NC(C)=O)cc2OC[C@H](C)N(CC2CC2)C[C@@H]1C`: -14.7% (inactive); `CCCC(=O)Nc1ccc2c(c1)OC[C@H](C)N(C(=O)C1CCCC1)C[C@@H](C)[C@H](OC)CN(C)C2=O`: -8.69% (inactive). `C[C@@H]1CN([C@@H](C)CO)C(=O)Cc2cc(NC(=O)Nc3ccc(C(F)(F)F)cc3)ccc2O[C@H]1CN(C)Cc1ccc(C(=O)O)cc1`: the CPE inhibition was 30.9% (active).

On to `Cc1ccc(-c2ccc(CN3C(C(C)C)C(=O)N(Cc4cn(CCC5OCCCO5)nn4)CCS3(=O)=O)cc2)cc1` (stereo not given), for which the CPE inhibition is 102% (active).

Take `C[C@H](CO)N1C[C@H](C)[C@@H](CN(C)S(=O)(=O)c2cccs2)OCCCC[C@H](C)Oc2ccc(NS(=O)(=O)c3ccccc3)cc2C1=O`: the CPE inhibition is -5.76% (inactive).

In the case of `O=C(Nc1ccccc1F)N[C@@H]1C=C[C@H](CC(=O)N2CCCCC2)O[C@@H]1CO`, the CPE inhibition was -0.192% (inactive).

For `CO[C@@H]1CN(C)C(=O)c2cc(NS(C)(=O)=O)ccc2OC[C@@H](C)N(C(=O)C2CCC2)C[C@@H]1C`, the CPE inhibition was 23.4% (active). Next, `O=C(NC(=S)Nc1ccc(Br)cc1F)C1CCCCC1`: -4% (inactive); `CCCN(C)C[C@H]1Oc2ncc(-c3ccccc3OC)cc2C(=O)N([C@H](C)CO)C[C@H]1C`: 1.17% (inactive).
